These results are taken from PubChem BioAssay (NCATS).

Values joined by “and” are separate entries in the source; they are usually repeats but may differ in a detail not shown here. Identical values can stand only once. Inconclusive results are not listed. Active and inactive are the calls of the source. Unless noted, calls come from the whole dose curve; as a rule, active = well fitted curve in the direction sought with a large enough effect; inconclusive = small, poorly fitted or top-dose-only effect, or another doubt; inactive = no such curve, though single readings can be large; an effect the other way counts as inactive or inconclusive.

Experiment [1] is described as follows: qHTS drug screen for cell cycle checkpoint inhibitors in PARPi-resistant BRCA-mutant ovarian cancer cell lines. (AID 1963452; calls by dose curve; note: potency is the fitted concentration of half-maximal effect). The following applies: PEO1/OlaR viability, CellTiter-Glo luminescence, 96 h; for Z-AUC: stronger effect = lower value. An outline of the steps: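 PEO1, PEO4 and PEO1/OlaR ovarian cancer cells, 600 per well, exposed 96 h at 37C to a dilution series. Viability read by CellTiter-Glo luminescence, normalized to DMSO and empty wells; activity summarized as Z-AUC.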
(In general: In qHTS, concentration-response curves come from the screen itself.)

For experiment [2], the target named is Cytochrome P450 2C19 (Homo sapiens) (UniProt P33261). Kind of experiment: qHTS for inhibitors of CYP2C19 against the NCATS DSHEA and TCM libraries (AID 1919974). Note: % is set by controls: 0 for no effect and ±100 for the full control effect. The following applies: CYP2C19 enzyme inhibition, luminescence qHTS; series mostly up to 18.8 µM. An outline of the steps: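 Each CYP isoform and its pro-luciferin substrate, at isoform-specific final concentrations, were preincubated 15 min at RT with substances. NADPH regeneration solution (1x) started a 30-45 min reaction, and P450-Glo luminescence was read.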
Sequence of Cytochrome P450 2C19 (Homo sapiens) (P33261 whole entry, looked up, canonical isoform): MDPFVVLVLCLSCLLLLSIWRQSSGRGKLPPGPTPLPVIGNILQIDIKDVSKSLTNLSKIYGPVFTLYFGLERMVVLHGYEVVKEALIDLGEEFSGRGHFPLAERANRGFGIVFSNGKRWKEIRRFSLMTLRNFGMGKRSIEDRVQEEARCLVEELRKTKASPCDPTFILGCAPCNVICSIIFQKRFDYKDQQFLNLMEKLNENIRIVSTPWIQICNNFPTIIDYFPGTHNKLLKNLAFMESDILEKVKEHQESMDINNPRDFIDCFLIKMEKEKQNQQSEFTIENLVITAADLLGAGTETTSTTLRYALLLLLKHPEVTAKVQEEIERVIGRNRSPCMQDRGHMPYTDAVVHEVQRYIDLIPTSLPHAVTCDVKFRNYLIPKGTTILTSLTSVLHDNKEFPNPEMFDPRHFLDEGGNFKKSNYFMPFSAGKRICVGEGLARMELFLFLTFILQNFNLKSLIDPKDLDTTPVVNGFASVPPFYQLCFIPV

A short description of experiment [3]: KB-3-1 P-gp reporter qHTS against the NCATS DSHEA and TCM libraries (AID 1919975). Note: 0% is about no effect. The following applies: KB-3-1 parental cells, CellTiter-Glo luminescence viability, 72 h; series mostly up to 14.4 µM. An excerpt: (§1) Assay Development and Screening Technology Laboratory (ADST)
(§2) National Center for Advancing Translational Sciences (NCATS), Rockville, MD
(§3) National Institute of Health (NIH), Bethesda, Maryland
(§4) Dietary Supplements and Natural Products have minor oversight of their safety and efficacy. We assembled a collection of Dietary Supplements and Natural Products (DSNP) as well as Traditional Chinese Medicinal (TCM) Plant extracts, which were screened against an in vitro panel of assays, including a liver cytochrome p450 enzyme panel, CAR/PXR signaling pathways, and P-gp transporter assays, to assess their activity. This pipeline facilitated the interrogation of Natural Product-Drug Interaction (NaPDI) through prominent metabolizing pathways. In addition, we compared the activity profiles of the DSNP/TCM substances with those of an approved drug collection. Many of the approved drugs have well-annotated mechanisms of action (MOA) while the MOAs for most of the DSNP and TCM samples remain unknown. Based on the premise that compounds with similar activity profiles tend to share similar targets or MOA, we clustered the library activity profiles to identify overlap with the NCATS Pharmaceutical Collection to predict the MOAs of the DSNP/TCM substances. Overall, we highlight four significant bioactivity profiles (measured by p-values) as examples of this prediction. To assess broad cytotoxicity, we employed screening against a HepG2 cell line. In addition, transporter-mediated drug interactions are utilized in the characterization of DDIs using a P-glycoprotein (P-gp) assays. To profile potential P-gp activity, a differential cell viability was measured against two cell lines: a parental KB-3-1 human cervical adenocarcinoma cell line and the drug-resistant subline KB-8-5-11 that overexpresses P-gp.
(§5) To this end, we profiled both collections for potential CAR and/or PXR activity, employing a previously published 1536-well qHTS assay.
(§6) [1] Lee TD, et al. A High-Throughput Screen of a Library of Therapeutics Identifies Cytotoxic Substrates of P-glycoprotein. Mol Pharmacol. Nov 2019;96(5):629-640. doi:10.1124/mol.119.115964
(§7) PROTOCOL TABLE (as described by Inglese J, Shamu CE and Guy RK. 2007)
(§8) SEQUENCE No. (e.g., 1, 2, 3, etc.); PARAMETER (e.g., Cells, Incubation, Reagent, etc.); VALUE; DESCRIPTION.
1; Cells; 5 uL; KB-3-1 cells, white solid-bottom tissue treated Greiner plate.
2; Incubation; 4 hrs; 37C, 95% humidity, 5% CO2.
3; Compounds and control; 23 nL; Kalypsis pin tool (Wako USA) equipped with a 1536-well pin head to transfer to the assay plates.
4; Incubation; 72 hrs; 37C, 95% humidity, 5% CO2.
5; Reagent; 2.5 uL; CellTiter-Glo.
6; Centrifuge; 1000 RPM; 15 seconds.
7; Incubation; 30 min; room temperature.
8; Read; Luminescence; ViewLux plate reader.
(§9) NOTES (numbers refer to Sequence numbers above)
1. Cell line KB-3-1 and its colchicine-selected, P-gp-overexpressing subline KB-8-5-11 were maintained in DMEM (Thermofisher catalog #11965) with 10% FBS and 1% penicillin/streptomycin at 37C in 5% CO2. For the screen, assay medium was identical to culture medium. Briefly, 5 uL of cells at 1 x 10^5 cells/mL (500 cells/well) were dispensed into a 1536-well white solid-bottom tissue treated plate (Greiner Bio-One) using a Multidrop Combi dispenser.
2. Plates were incubated at 37C, 95% humidity, 5% CO2 for ~4 hours to allow for cell attachment.
3. Compounds and intraplate control (Bortezomib; final concentration range 228 pM - 7.5 uM) were transferred (16 nL) via pintool (Wako Automation), for a final concentration of 15.6 nM - 30.0 uM (most substances).
4. Plates were incubated for ~72 hours at 37C, 95% humidity, 5% CO2.
5. Plates were then dispensed with 2.5 uL of CellTiter-Glo.
6. The assay plates were centrifuged for 15 seconds at 1,000 RPM's.
7. The plates were incubated for 30-minute at room temperature.
8. Luminescence intensity was detected using a PerkinElmer ViewLux microplate reader.
[…]

Experiment [4] has as its target Cytochrome P450 1A2 (Homo sapiens) (UniProt P05177). The experiment can be described thus: qHTS for inhibitors of CYPIA2 against the NCATS DSHEA and TCM libraries (AID 1919976). Note: % is set by controls: 0 for no effect and ±100 for the full control effect. The following applies: recombinant CYP1A2 enzyme activity, luminescence; series mostly up to 20.3 µM. An outline of the steps: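 Reaction started with 1x NADPH regeneration solution and run 30-45 min, room temperature, protected from light, after compounds sat 15 min with CYP1A2 and pro-luciferin substrate. P450-Glo detection gave luminescence; furafylline served as control.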

The nature of experiment [5]: qHTS Counterscreen for compound interference against the NCATS DSHEA and TCM libraries (AID 1919978).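 Note: compounds preincubated with 1 µM D-luciferin or buffer before detection reagent; % of control where 0% means no effect.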 The following applies: firefly luciferase detection reagent interference, luminescence. An outline of the steps:
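Compounds, titrated from 19.5 nM to 39.8 uM final, were pinned onto 1 uM D-luciferin or plain 100 mM potassium phosphate. After 15 min at room temperature, luciferin detection reagent was added for 30 min before the luminescence read.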

Experiment [6] can be described thus: Dual reporter qHTS for agonist of Pregnane X Receptor (hPXR) against the NCATS DSHEA and TCM libraries: Fluorescence readout (AID 1920058). Note: 0% is about no effect. The following applies: PXR dual reporter cells; series mostly up to 22 µM. Put shortly: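 Viability readout (CellTiter-Fluor, 405/540 nm, 1 h) from agonist-mode PXR dual reporter in hPXR-Luc HepG2 cells. Substances ~24 h, 37 °C, 5% CO2; rifampicin reference, tetraoctyl ammonium bromide cytotoxic control.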

The target of experiment [7] is Nuclear receptor subfamily 1 group I member 2 (Homo sapiens) (UniProt O75469). The experiment can be described thus: Dual reporter qHTS for agonist of Pregnane X Receptor (hPXR) against the NCATS DSHEA and TCM libraries: Luminescence readout (AID 1920059). Note: 0% is about no effect. The following applies: hPXR dual reporter cells, luciferase luminescence agonist; series mostly up to 22 µM. Put shortly:
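Luminescent PXR reporter read (ONE-Glo) after a CellTiter-Fluor viability read, following 24 h, 37C treatment of HepG2 cells stably carrying hPXR-Luc.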

The target is the same in experiment [8]. The experiment can be described thus: Dual reporter qHTS for antagonist of Pregnane X Receptor (hPXR) against the NCATS DSHEA and TCM libraries: Luminescence Readout (AID 1920060). Note: 0% is about no effect. The following applies: hPXR dual reporter cells, luciferase luminescence, antagonist mode; series mostly up to 22 µM.
Source text: as §1, §2, §3, §4, §5, §6
For PXR luciferase reporter gene assays, we used hPXR-LucHepG2cells provided by Dr. Taosheng Chen (Department of Chemical Biology and Therapeutics, St. Jude Children's Research Hospital). Cells were cultured in EMEM supplemented with 10% fetal bovine serum, 100U/mL penicillin and 100ug/mL streptomycin, and 500ug/mL of geneticin.
as §7, §8
1; Cells; 5 uL; hPXR-LucHepG2; white solid-bottom Greiner plate.
2; Incubation; 5h; 37C, 95% humidity, 5% CO2
3; Compounds and control; 23 nL; Kalypsis pintool (Wako USA).
4; Reagent; 1uL; rifampicin (RIF) in the antagonist mode.
6; Reagent; 1 uL; CellTiter-Fluor detection reagent.
7; Incubation; 1 hr; 37C, 5% CO2.
8; Read; Fluorescence; ViewLux plate reader.
9; Reagent; 4 uL; ONE-Glo Luciferase detection reagent.
10; Incubation; 30 min; room temperature.
11; Read; Luminescence; ViewLux plate reader.
as §9
1. Briefly, 5uL of hPXR-LucHepG2 cells in phenol red-free DMEM containing 5% charcoal-stripped FBS, 1 mM sodium pyruvate (Invitrogen), 2 mM L-glutamine (Invitrogen), and 100 U/mL penicillin and 100ug/mL streptomycin were dispensed using a BioRAPTR FRD at 4 x 10^5cells/mL (2000cells/well) in tissue culture-treated 1536-well white assay plates (GreinerBio-One).
2. Plates were incubated for 5h at 37C, 95% humidity, and 5% CO2 to allow for cell attachment.
3. Compounds (final concentration for most substances ranged from 15.6 nM to 45.9uM), positive SPA70 (final concentration range of 2.8 nM to 92uM for the antagonist mode), and cytotoxicity control tetraoctyl ammonium bromide (final concentration of 92uM) were transferred (23 nL) via pintool (Wako Automation).
4-5. […]

Experiment [9] is described as follows: Dual reporter qHTS for antagonist of Pregnane X Receptor (hPXR) against the NCATS DSHEA and TCM libraries: Fluorescence Readout (AID 1920061). Note: 0% is about no effect. The following applies: PXR dual reporter cells, antagonist mode; series mostly up to 22 µM. Put shortly: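 hPXR-Luc HepG2 cells exposed 24 h at 37 C to compounds with 2 uM rifampicin in antagonist mode; luciferase luminescence measured by ONE-Glo, with CellTiter-Fluor viability read beforehand.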

[10] abbreviates: measured here: PEO1 parental Z-AUC.

Sequence of Nuclear receptor subfamily 1 group I member 2 (Homo sapiens) (O75469 whole entry, looked up): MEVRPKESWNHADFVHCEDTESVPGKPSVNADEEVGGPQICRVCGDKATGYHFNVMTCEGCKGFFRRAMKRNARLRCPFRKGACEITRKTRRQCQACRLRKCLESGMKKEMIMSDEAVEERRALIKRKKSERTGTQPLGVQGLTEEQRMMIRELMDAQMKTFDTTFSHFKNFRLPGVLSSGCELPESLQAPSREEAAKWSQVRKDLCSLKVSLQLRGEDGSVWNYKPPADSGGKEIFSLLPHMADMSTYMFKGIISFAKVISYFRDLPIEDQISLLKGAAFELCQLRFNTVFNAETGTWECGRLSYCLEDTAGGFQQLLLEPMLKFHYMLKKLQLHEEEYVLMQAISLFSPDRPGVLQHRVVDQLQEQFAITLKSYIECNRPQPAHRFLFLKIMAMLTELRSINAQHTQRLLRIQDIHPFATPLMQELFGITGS
Sequence of Cytochrome P450 1A2 (Homo sapiens) (P05177 whole entry, looked up): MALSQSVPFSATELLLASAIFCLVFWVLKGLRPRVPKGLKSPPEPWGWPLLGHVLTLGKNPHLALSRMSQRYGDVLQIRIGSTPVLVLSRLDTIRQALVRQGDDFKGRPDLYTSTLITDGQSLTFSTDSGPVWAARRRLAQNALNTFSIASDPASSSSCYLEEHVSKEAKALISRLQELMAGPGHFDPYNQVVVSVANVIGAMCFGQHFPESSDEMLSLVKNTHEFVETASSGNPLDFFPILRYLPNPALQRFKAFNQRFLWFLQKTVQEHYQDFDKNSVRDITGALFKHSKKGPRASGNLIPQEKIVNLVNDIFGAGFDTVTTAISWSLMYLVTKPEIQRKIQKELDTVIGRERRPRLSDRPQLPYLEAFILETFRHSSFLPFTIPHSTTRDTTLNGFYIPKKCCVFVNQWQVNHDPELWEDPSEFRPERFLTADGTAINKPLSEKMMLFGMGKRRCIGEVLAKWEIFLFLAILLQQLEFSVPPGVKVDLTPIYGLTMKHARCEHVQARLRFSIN

On to `CCOCc1nc2c(N)nc3ccccc3c2n1CC(C)(C)O`, for which the Z-AUC was -0.746 (inactive) in experiment [1], -0.509 in experiment [1] (setting [10]) and -0.947 in [1] (measured here: PEO4 Z-AUC).
Taken in the same sequence, the figures for `Cc1c(NC(=O)c2cc(C(N)=O)nc3cc(F)ccc23)c(C(F)(F)F)nn1Cc1ccc(C#N)cc1` were -2.01 (inactive), -1.49 and -1.92.
For the compound `CC(C)=CCC[C@](C)(O)[C@H]1CC[C@]2(C)[C@@H]1[C@H](O)CC1[C@@]3(C)CC[C@H](O)C(C)(C)[C@@H]3[C@@H](O[C@@H]3O[C@H](CO)[C@@H](O)[C@H](O)[C@H]3O[C@@H]3O[C@H](CO)[C@@H](O)[C@H](O)[C@H]3O)C[C@]12C` (stereo partly drawn), the Potency entry in experiment [2] and in experiment [4] was “inactive” throughout. Besides, the result in [3], in experiment [6], in [7], in experiment [8] and in experiment [9] was inactive. Besides, the max response in [5] is -4.33% (inactive).
With `CN(C)C1CCN(C(=O)c2ccc(NC(=O)Nc3ccc(-c4nc(N5CCOCC5)nc(N5CCOCC5)n4)cc3)cc2)CC1`, in experiment [1], the Potency is 309 nM (active) and 692 nM (active). Also, the Z-AUC in experiment [1] (setting [10]) was -2.41 and -1.47; in [1] (measured here: PEO4 Z-AUC), -1.87 and -2.03.
For the compound `Nc1nccn2c(C3CCC(C(=O)O)CC3)nc(-c3cc4cccc(Cl)c4[nH]3)c12` (stereo not drawn), the results for the Z-AUC in experiment [1], in [1] (setting [10]) and in experiment [1] (measured here: PEO4 Z-AUC) were -0.361 (inactive), -0.773 and -1.14, respectively.
As to `C#CC[C@H](c1nc2cc(Cl)ccc2c(=O)n1Nc1ccccc1)N(CCCN)C(=O)c1cccc(Cl)c1F`, the Potency in experiment [1] is 1.23 µM (active). The Z-AUC was -1.73 in experiment [1] (setting [10]) and -1.5 in experiment [1] (measured here: PEO4 Z-AUC).
With `CCO[C@@H]1OC(=O)C[C@@H]1NC(=O)[C@@H]1CCCN1C(=O)[C@@H](NC(=O)c1ccc(N)c(Cl)c1)C(C)(C)C`, the Z-AUC in experiment [1] was 0.612 (inactive); in experiment [1] (setting [10]), 0.457; in experiment [1] (measured here: PEO4 Z-AUC), 0.143.
The corresponding values for `O=C(NOCC(O)CO)c1ccc(F)c(F)c1Nc1ccc(I)cc1F` (stereo not drawn) are -1.69 (inactive), -1.32 and -0.907.
Taken in the same sequence, the figures for `CN1CCN(c2ccc(C(=O)Nc3n[nH]c4ccc(Cc5cc(F)cc(F)c5)cc34)c(NC3CCOCC3)c2)CC1` were -0.903 (inactive), -1.2 and -1.38.
Taken in the same sequence, the figures for `O=C(C(c1ccccc1)c1ccccc1)N1CCN(CC(O)COc2cccc3ncccc23)CC1` (stereo not drawn) were 0.889 (inactive), 0.623 and 0.296.
For the compound `CC1CC[C@]2(C(=O)O)CC[C@]3(C(=O)O)C(=CCC4[C@@]5(C)CC[C@H](OC6OC(C)C(O)C(OC7OC(CO)C(O)C(O)C7O)C6O)C(C)(C)C5CC[C@]43C)C2C1C` (stereo partly drawn), the Potency result in experiment [2] and in experiment [4] was “inactive” in each case. The outcome in experiment [3], in experiment [6], in experiment [7], in [8] and in experiment [9] was inactive. For the same compound, the max response in experiment [5] was -1.38% (inactive).
